Experimental data from PubChem BioAssay (EPA / NIEHS).
The source made the active and inactive calls. The calls were made as follows: active = hit-call score of the fitted dose curve at least 0.9, where 1 is the maximum; inactive = score below 0.9.

target: Transcriptional activator Myb (Homo sapiens) (UniProt P10242); assay: ATG_Myb_CIS: Attagene CIS-FACTORIAL HepG2 Assay for human Myeloblastosis (Myb) Proto-Oncogene Transcription Factor (AID 2282986); settings: HepG2 Attagene CIS-FACTORIAL Myb reporter transcription; actives raise or lower the signal
Sequence (P10242 whole entry, looked up): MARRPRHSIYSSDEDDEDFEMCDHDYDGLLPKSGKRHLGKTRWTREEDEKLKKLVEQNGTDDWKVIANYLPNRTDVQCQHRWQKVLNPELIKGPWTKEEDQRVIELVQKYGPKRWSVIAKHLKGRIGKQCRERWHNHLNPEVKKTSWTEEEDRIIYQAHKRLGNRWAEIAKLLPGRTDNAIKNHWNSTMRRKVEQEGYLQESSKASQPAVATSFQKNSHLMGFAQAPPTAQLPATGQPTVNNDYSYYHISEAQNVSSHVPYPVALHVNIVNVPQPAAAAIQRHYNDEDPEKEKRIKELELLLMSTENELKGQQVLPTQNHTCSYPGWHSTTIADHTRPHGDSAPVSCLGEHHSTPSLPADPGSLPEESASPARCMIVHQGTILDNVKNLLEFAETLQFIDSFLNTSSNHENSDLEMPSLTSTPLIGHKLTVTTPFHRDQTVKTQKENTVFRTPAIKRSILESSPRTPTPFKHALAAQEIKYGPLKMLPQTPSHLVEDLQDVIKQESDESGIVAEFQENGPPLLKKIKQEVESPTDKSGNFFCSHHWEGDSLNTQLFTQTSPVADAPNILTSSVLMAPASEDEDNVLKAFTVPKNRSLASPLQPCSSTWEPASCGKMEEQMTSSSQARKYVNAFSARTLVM
Procedure: ATG_CIS is a cell-based, multiplexed-readout assay that uses HepG2, a human liver cell line, with measurements taken at 24 hours after chemical dosing in a 24-well plate.ATG_Myb_CIS is one of 52 assay component(s) measured or calculated from the ATG_CIS assay. It is designed to make measurements of mRNA induction, a form of inducible reporter, as detected with fluorescence intensity signals by Reverse transcription polymerase chain reaction (RT-PCR) and Capillary electrophoresis technology.Data from the assay component ATG_Myb_CIS was analyzed into 1 assay endpoint. This assay endpoint, ATG_Myb_CIS, was analyzed with bidirectional fitting relative to DMSO as the negative control and baseline of activity. Using a type of inducible reporter, measures of mRNA for gain or loss-of-signal activity can be used to understand the reporter gene at the transcription factor-level as they relate to the gene MYB. Furthermore, this assay endpoint can be referred to as a primary readout, because this assay has produced multiple assay endpoints where this one serves a reporter gene function. To generalize the intended target to other relatable targets, this assay endpoint is annotated to the dna binding intended target family, where the subfamily is MYB proteins.
Human liver HepG2 cells are transiently transfected with multiple reporter transcription units (MRTUs) in 6-well plates using FuGene 6 reagent (Roche; 3 ml FuGene/1 mg DNA). The MRTU constructs are regulated by a cis-regulating element (promoter). […] A major difference between the CIS and TRANS system is that in CIS activities of endogenous TFs are measured, whereas the TRANS assay evaluates changes in activities of exogenous, chimeric NR-Gal4 proteins. […] At the end of 24 hour incubation, total RNA was isolated using TriZol reagent (Invitrogen). The isolated RNA is then reverse-transcribed using oligo(dT) primer and Mo-MLV reverse transcriptase (Invitrogen) with DNAse I (Ambion) treatment for 30 min. The one-tenth of the produced cDNA was amplified by PCR using Taq DNA polymerase (Invitrogen) and two reporter sequence-specific primers. The PCR products were fluorescently labeled by primer extension with 6-arboxyfluorescein (6-FAM) 5'-labeled reporter sequence-specific primer (2 min at 95 C, 20 s at 68 C and 10 min at 72 C) and these products were digested with 5U of HpaI (New England Biolabs) for 2h at 37 C. The fragments were purified using Qiaquick PCR columns (Qiagen), analyzed on an ABI 3130xL genetic analyzer (Applied Biosystems) with peak positions identified by using a set of X-rhodamine (ROX)-labeled MapMarker1000 molecular weight standards (BioVentures). The raw capillary electrophoresis data was processed using Attagraph software (Attagene).

Row | SMILES | outcome | AC50
1 | COc1ccc(C)cc1N | inactive | –
2 | COCCOC[C@H](CC1(C(=O)NC2CCC(C(=O)O)CC2)CCCC1)C(=O)Oc1ccc2c(c1)CCC2 (stereo not given in full) | inactive | –
3 | C1CCC(SSC2CCCCC2)CC1 | inactive | –
4 | COc1cc(-c2nc(NC(=O)c3cc4cc(C)cc(C)c4n3CC(=O)O)sc2CCC2CCCCC2)c(OC)cc1Cl | – | 24.2 µM (active)
5 | CCCCCCCCCCC | inactive | –
6 | CNC(=O)[C@H]1O[C@@H](n2cnc3c(NCc4cc(Cl)ccc4OCc4cc(C)no4)ncnc32)[C@H](O)[C@@H]1N | inactive | –
7 | Cc1c(C(=O)O)c(O)cc2c1C(=O)c1c(O)c([C@@H]3O[C@H](CO)[C@@H](O)[C@H](O)[C@H]3O)c(O)c(O)c1C2=O | inactive | –
8 | CCCCCC(=O)O | inactive | –
9 | Cc1cccc([N+](=O)[O-])c1C | inactive | –
10 | CCCCCCCCCCCC(=O)OC | inactive | –
11 | Cc1ccc(C)c(O)c1C | inactive | –
12 | CCCc1cc(=O)[nH]c(=S)[nH]1 | inactive | –
13 | CCc1c(C(=O)NN2CCCCC2)nn(-c2ccc(Cl)cc2Cl)c1-c1ccc(Br)cc1 | inactive | –
14 | O=[N+]([O-])C(CO)(CO)CO | inactive | –
15 | Nc1ccccc1N | inactive | –
16 | Cc1ccc(Cl)cc1 | inactive | –
17 | CCCCCCCCCCCCCO | – | 34.3 µM (active)
18 | Oc1ccc2c(c1)OC[C@@H](N1CCC(O)(c3ccc(F)cc3)CC1)[C@H]2O | inactive | –
19 | CC(C)c1ccc(C(=O)N=C(N)N)cc1S(C)(=O)=O | inactive | –
20 | CN[C@H]1CC[C@@H](c2ccc(Cl)c(Cl)c2)c2ccc(S(N)(=O)=O)cc21 | inactive | –

Row | SMILES | outcome | AC50
21 | COC(=O)c1ccc(O)cc1 | inactive | –
22 | CC(=O)Oc1ccccc1C(=O)O | inactive | –
23 | C=CCOC(=O)c1ccccc1C(=O)OCC=C | inactive | –
24 | O=C(OCCCCCOC(=O)c1ccccc1)c1ccccc1 | inactive | –
25 | c1cc(-c2ccncc2)ccn1 | inactive | –
26 | CCOC(=O)CCC(=O)OCC | inactive | –
27 | CC=Cc1ccc(O)c(OC)c1 | inactive | –
28 | NCCO | inactive | –
29 | CCCCC(CC)COC(=O)CC(C(=O)OCC(CC)CCCC)S(=O)(=O)O (stereo not given) | inactive | –
30 | CCOc1ccc2c(c1)C(C)=CC(C)(C)N2 | – | 183 µM (active)
31 | NS(=O)(=O)c1cc2c(cc1Cl)NCNS2(=O)=O | inactive | –
32 | CC(=O)C(C)=CC1C(C)=CCCC1(C)C (stereo not given) | inactive | –
33 | O=c1[nH]cc(F)c(=O)[nH]1 | inactive | –
34 | COCCOCCOC | inactive | –
35 | Nc1ccc(S(=O)(=O)c2ccc(N)cc2)cc1 | inactive | –
36 | CN1CCN(Cc2cc(-c3ccc4[nH]c(=O)oc4c3)co2)[C@@H](c2ccc(F)cc2)C1 | inactive | –
37 | CNCc1cc(F)ccc1Oc1ccc(Cl)c(Cl)c1 | inactive | –
38 | O=c1c(O)c(-c2ccc(O)c(O)c2)oc2cc(O)cc(O)c12 | inactive | –
39 | Nc1nc(N)c2nc(CNc3ccc(C(=O)N[C@@H](CCC(=O)O)C(=O)O)cc3)cnc2n1 | inactive | –
40 | COc1cc(/C=C/C(=O)CC(=O)/C=C/c2ccc(O)c(OC)c2)ccc1O | inactive | –
